Experiment [1] in a line: CEETOX_H295R_CORTIC_noMTC: CeeTox H295R High-throughput Steroidogenesis Assay for Corticosterone (CORTIC), maximum tolerated concentration (MTC) filtered results only (AID 2283917; active means hit-call score of the fitted dose curve at least 0.9, where 1 is the maximum; inactive means score below 0.9). Particulars: actives raise or lower the signal. A digest of the protocol: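 Following OECD 456 with minor changes, H295R cultures received 10 uM forskolin for 48 h, then test chemical at 0.1% DMSO for 48 h. Media steroids were extracted and measured by LC-MS/MS.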

The nature of experiment [2]: CEETOX_H295R_DOC_noMTC: CeeTox H295R High-throughput Steroidogenesis Assay for DOC, maximum tolerated concentration (MTC) filtered results only (AID 2283918; active means hit-call score of the fitted dose curve at least 0.9, where 1 is the maximum; inactive means score below 0.9). Conditions: actives raise or lower the signal. A digest of the protocol:
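11-Deoxycorticosterone secreted by human adrenal H295R cells quantified by HPLC-MS/MS after 48 h chemical exposure (0.1% DMSO), following 48 h 10 uM forskolin prestimulation. Concentrations not filtered by MTT-derived MTC; bidirectional fitting.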

Experiment [3] can be described thus: CEETOX_H295R_TESTO_noMTC: CeeTox H295R High-throughput Steroidogenesis Assay for Testosterone (TESTO), maximum tolerated concentration (MTC) filtered results only (AID 2283924; active means hit-call score of the fitted dose curve at least 0.9, where 1 is the maximum; inactive means score below 0.9). Particulars: actives raise or lower the signal. Put shortly:
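H295R cells prestimulated 48 h with 10 uM forskolin, then exposed 48 h to chemicals in 0.1% DMSO final. Testosterone in medium quantified by MTBE extraction and HPLC-MS/MS; bidirectional fit versus DMSO, concentrations […] filtered by MTT-based maximum tolerated concentration.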

Experiment [4] in a line: CEETOX_H295R_ESTRADIOL_noMTC: CeeTox H295R High-throughput Steroidogenesis Assay for Estradiol, maximum tolerated concentration (MTC) filtered results only (AID 2283919; active means hit-call score of the fitted dose curve at least 0.9, where 1 is the maximum; inactive means score below 0.9). Conditions: actives raise or lower the signal. Put shortly: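 H295R human adrenal cells pre-stimulated 48 h with 10 uM forskolin, then exposed 48 h to chemical (0.1% DMSO final). Estradiol in medium measured by HPLC-MS/MS after MTBE extraction and dansyl derivatization; bidirectional fit versus DMSO, concentrations not MTT-filtered.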

Experiment [5] is described as follows: CEETOX_H295R_ESTRONE_noMTC: CeeTox H295R High-throughput Steroidogenesis Assay for Estrone, maximum tolerated concentration (MTC) filtered results only (AID 2283921; active means hit-call score of the fitted dose curve at least 0.9, where 1 is the maximum; inactive means score below 0.9). Particulars: actives raise or lower the signal. A digest of the protocol: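 H295R cells prestimulated 48 h with 10 uM forskolin, then exposed 48 h to chemical in 0.1% DMSO; medium estrone measured by HPLC-MS/MS after MTBE extraction and dansyl derivatization, fitted bidirectionally versus DMSO without MTT-based MTC filtering.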

In experiment [6] the target is PGR (gene 5241) (UniProt P06401). The experiment can be described thus: TOX21_PR_BLA_Followup_Antagonist_ratio: Tox21 HEK293 Progesterone Receptor (PR) Antagonism Beta-lactamase Follow-Up Assay, Ratio (AID 2283934). Put shortly:
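HEK293T PR-UAS-bla, 2% CS-FBS; 6 hr plating, then cpd + R5020 (1 nM final), 16 hr 37C/5% CO2. B/G FRET substrate 2 h RT. Ratio ch2/ch1 vs DMSO; CellTiter-Glo viability multiplexed, autofluorescence checked.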

The nature of experiment [7]: TOX21_PR_BLA_Followup_Agonist_viability: Viability Assessment in the Tox21 HEK293 Progesterone Receptor (PR) Agonism Beta-lactamase Follow-Up Assay (AID 2283935).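 Further: cells exposed to compound for 16 hr at 37 °C; signal loss means lower viability so actives are cytotoxic.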 Put shortly: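 HEK293T PR-UAS-bla, 3,000 cells/well, 2% CS-FBS; 6 hr pre-incubation; cpd in DMSO, 16 hr 37C; LiveBLAzer 2 hr RT, then CellTiter-Glo 30 min RT, luminescence. Decrease = lost viability.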
A short description of experiment [8]: TOX21_PR_BLA_Followup_Antagonist_viability: Viability Assessment in the Tox21 HEK293 Progesterone Receptor (PR) Antagonism Beta-lactamase Follow-Up Assay (AID 2283936).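 Further: hits lower the luminescence signal meaning cytotoxicity.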 Put shortly: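 PR-UAS-bla HEK293T cells (3,000/well, 2% charcoal-stripped FBS) given compound plus R5020 agonist, 16 h at 37C. CellTiter-Glo added after bla read, 30 min at room temperature; luminescence loss indicates cytotoxicity.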

In experiment [9] the target is PGR (gene 5241) (UniProt P06401). The experiment can be described thus: TOX21_PR_LUC_Followup_Antagonist: Tox21 HEK293 Progesterone Receptor (PR) Antagonism Luciferase Follow-Up Assay (AID 2283938).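 Further: curve fitted upward as signal gain over DMSO baseline despite antagonist label.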 A digest of the protocol: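 Luciferase reporter in HEK293-PR-A-luc cells: 16 h compound treatment at 37C, ONE-Glo luminescence detection, DMSO as negative control and baseline.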

Experiment [10] can be described thus: TOX21_PR_LUC_Followup_Agonist_viability: Viability Assessment in the Tox21 HEK293 Progesterone Receptor (PR) Agonism Luciferase Follow-Up Assay (AID 2283941).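 Further: loss of signal means cytotoxicity so actives lower viability.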 A digest of the protocol: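 Cells were kept 5 days in charcoal-stripped serum medium before plating HEK293-PR-A-luc at 3,000 cells/well. After 5 h they received DMSO-dissolved compound and incubated 16 h at 37C. Viability was taken from CellTiter-Glo ATP luminescence.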

For experiment [11], the target named is Thyroid hormone receptor alpha (Rattus norvegicus) + Thyroid hormone receptor beta (Rattus norvegicus) (UniProt P18113+P63059). Briefly: TOX21_TR_LUC_GH3_Agonist_Followup: Tox21 GH3 Thyroid Hormone Receptor Agonism Luciferase Follow-Up Assay (AID 2283939). A digest of the protocol: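 Rat GH3 cells (1,500/well) in serum-free assay medium, treated with 15-point series, 92 uM to 5 nM final, for 24 h at 37C. Luciferase via ONE-Glo luminescence; gain of signal fitted against DMSO, T3 positive control.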

Experiment [12] deals with THRA (gene 7067) (UniProt P10827). Briefly: TOX21_TRA_COA_Agonist_Followup_ratio: Tox21 Thyroid Hormone Receptor alpha Agonism through Coactivator Recruitment Follow-Up Assay, Ratio (AID 2283948; active means hit-call score of the fitted dose curve at least 0.9, where 1 is the maximum; inactive means score below 0.9). Put shortly: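 Agonist-mode biochemical TR-FRET with TRα LBD and SRC-2 coactivator peptide; activity expressed as percent of T3 response over DMSO baseline.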
For experiment [13], the target named is THRB (gene 7068) (UniProt P10828). The experiment can be described thus: TOX21_TRB_BLA_Agonist_Followup_ratio: Tox21 Thyroid Hormone Receptor beta Agonism Beta-lactamase (BLA) Follow-Up Assay, Ratio (AID 2283954). A digest of the protocol: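 Human TRβ LBD–GAL4 DBD fusion in GeneBLAzer UAS-bla HEK293T cells; 11 concentrations in triplicate, 18 h at 37°C/5% CO2, T3 as agonist control. CCF4-AM substrate 2 h at room temperature; 460:530 nm ratio fitted for gain of signal versus DMSO.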

The target is the same in experiment [14]. The experiment can be described thus: TOX21_TRB_COA_Agonist_Followup_ratio: Tox21 Thyroid Hormone Receptor beta Agonism through Coactivator Recruitment Follow-Up Assay, Ratio (AID 2283963; active means hit-call score of the fitted dose curve at least 0.9, where 1 is the maximum; inactive means score below 0.9). Put shortly:
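GST-TRb LBD 5.0 nM + 0.10% BSA + cpd; add fluorescein-SRC-2 200 nM / Tb anti-GST Ab 2 nM; TR-FRET ex 340, em 520:495; norm DMSO 0%, T3 100%.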

Experiment [15] has as its target Retinoic acid receptor RXR-alpha (Homo sapiens) (UniProt P19793). The experiment can be described thus: TOX21_TR_RXR_BLA_Agonist_Followup_ratio: Tox21 Thyroid Hormone Receptor beta Retinoid X Receptor alpha (RXRa) Agonism Beta-lactamase (BLA) Follow-Up Assay, Ratio (AID 2283968). A digest of the protocol: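 HEK293T RXRa-bla, qHTS; cpd 11-pt conc. in triplicate, 16 h 37C/5% CO2; CCF4-AM 2 h RT; ratio 460:530 nm; agonist direction vs DMSO; 9-cis retinoic acid as positive control.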

The nature of experiment [16]: TOX21_TR_RXR_BLA_Agonist_Followup_viability: Viability Assessment in the Tox21 Thyroid Hormone Receptor beta Retinoid X Receptor alpha (RXRa) Agonism Beta-lactamase (BLA) Follow-Up Assay (AID 2283970). A digest of the protocol:
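Cells: HEK293T RXRa-UAS-bla, 2,500/well; medium phenol red-free DMEM + 2% charcoal-stripped FBS; 16h, 37C/5% CO2; qHTS concentration series. Read: CellTiter-Glo luminescence (ATP); bidirectional fit, DMSO = baseline.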

Results filed as inconclusive are left out. Active and inactive are the calls of the source. How the source made its calls, unless noted: active means hit-call score of the fitted dose curve at least 0.9, where 1 is the maximum; inconclusive means response in the unintended direction; inactive means score below 0.9.

Here are results for seven compounds from PubChem BioAssay (EPA / NIEHS).

PGR (gene 5241), sequence (P06401 whole entry, looked up): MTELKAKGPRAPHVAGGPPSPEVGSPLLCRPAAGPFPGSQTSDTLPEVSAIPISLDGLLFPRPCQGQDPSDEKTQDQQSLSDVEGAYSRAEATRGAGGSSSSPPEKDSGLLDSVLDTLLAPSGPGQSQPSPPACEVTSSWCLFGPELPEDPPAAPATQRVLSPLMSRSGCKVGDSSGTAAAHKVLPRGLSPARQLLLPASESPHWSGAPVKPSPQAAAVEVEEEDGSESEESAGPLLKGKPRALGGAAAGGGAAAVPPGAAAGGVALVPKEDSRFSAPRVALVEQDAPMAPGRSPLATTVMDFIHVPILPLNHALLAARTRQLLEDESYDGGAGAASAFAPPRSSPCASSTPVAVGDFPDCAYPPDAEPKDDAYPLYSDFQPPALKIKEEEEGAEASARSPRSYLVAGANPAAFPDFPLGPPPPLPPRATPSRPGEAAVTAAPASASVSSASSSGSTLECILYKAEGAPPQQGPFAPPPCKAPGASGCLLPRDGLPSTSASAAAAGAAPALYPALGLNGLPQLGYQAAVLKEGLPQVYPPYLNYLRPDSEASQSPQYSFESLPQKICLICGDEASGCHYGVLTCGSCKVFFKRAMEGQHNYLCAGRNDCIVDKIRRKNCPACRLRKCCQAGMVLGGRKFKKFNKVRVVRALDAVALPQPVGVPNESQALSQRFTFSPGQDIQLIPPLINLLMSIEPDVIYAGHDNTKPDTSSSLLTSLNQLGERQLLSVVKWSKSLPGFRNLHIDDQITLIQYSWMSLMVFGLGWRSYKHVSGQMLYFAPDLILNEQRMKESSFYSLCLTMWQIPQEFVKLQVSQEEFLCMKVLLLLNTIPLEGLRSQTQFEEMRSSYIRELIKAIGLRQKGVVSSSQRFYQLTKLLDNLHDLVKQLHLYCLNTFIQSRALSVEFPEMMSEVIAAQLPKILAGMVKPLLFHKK
THRB (gene 7068), sequence (P10828 whole entry, looked up, the tested form may be a part): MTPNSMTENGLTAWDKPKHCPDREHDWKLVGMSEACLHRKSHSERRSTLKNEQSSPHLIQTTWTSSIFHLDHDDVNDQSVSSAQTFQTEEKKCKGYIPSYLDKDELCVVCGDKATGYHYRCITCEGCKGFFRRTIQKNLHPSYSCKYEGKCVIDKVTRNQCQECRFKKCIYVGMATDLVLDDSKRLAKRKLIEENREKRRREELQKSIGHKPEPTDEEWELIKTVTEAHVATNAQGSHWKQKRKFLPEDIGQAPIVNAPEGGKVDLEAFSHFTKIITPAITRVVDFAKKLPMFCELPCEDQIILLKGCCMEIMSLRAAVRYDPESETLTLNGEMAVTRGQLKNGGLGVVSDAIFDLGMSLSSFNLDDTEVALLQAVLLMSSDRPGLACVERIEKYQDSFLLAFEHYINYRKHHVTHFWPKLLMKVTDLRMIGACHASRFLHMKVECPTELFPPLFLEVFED
Thyroid hormone receptor alpha (Rattus norvegicus) + Thyroid hormone receptor beta (Rattus norvegicus), sequence (P63059 whole entry, looked up): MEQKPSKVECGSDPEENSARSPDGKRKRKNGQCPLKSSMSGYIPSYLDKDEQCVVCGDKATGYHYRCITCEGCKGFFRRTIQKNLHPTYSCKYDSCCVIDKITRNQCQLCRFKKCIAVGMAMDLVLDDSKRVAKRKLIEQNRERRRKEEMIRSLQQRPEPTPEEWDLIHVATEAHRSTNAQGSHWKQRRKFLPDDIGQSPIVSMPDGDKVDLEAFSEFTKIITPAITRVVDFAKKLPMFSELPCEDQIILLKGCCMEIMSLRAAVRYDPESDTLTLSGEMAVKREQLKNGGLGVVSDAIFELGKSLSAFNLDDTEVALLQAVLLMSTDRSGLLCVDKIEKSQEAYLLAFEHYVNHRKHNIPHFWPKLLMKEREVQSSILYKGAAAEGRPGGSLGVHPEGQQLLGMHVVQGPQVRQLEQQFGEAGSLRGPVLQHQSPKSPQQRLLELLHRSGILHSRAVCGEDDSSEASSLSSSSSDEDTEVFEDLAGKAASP
Thyroid hormone receptor alpha (Rattus norvegicus) + Thyroid hormone receptor beta (Rattus norvegicus), sequence (P18113 whole entry, looked up): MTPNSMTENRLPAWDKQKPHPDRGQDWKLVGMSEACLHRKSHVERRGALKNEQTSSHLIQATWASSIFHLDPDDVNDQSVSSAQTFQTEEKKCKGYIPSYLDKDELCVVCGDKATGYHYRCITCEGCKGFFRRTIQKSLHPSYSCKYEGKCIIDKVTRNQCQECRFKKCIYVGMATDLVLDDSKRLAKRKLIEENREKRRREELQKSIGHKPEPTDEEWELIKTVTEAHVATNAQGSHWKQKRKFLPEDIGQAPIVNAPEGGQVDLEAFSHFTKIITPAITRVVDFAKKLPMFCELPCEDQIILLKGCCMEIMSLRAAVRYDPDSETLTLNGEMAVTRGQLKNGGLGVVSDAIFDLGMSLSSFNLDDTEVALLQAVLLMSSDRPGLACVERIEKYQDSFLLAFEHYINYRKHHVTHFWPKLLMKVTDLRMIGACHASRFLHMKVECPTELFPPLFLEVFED
Retinoic acid receptor RXR-alpha (Homo sapiens), sequence (P19793 whole entry, looked up): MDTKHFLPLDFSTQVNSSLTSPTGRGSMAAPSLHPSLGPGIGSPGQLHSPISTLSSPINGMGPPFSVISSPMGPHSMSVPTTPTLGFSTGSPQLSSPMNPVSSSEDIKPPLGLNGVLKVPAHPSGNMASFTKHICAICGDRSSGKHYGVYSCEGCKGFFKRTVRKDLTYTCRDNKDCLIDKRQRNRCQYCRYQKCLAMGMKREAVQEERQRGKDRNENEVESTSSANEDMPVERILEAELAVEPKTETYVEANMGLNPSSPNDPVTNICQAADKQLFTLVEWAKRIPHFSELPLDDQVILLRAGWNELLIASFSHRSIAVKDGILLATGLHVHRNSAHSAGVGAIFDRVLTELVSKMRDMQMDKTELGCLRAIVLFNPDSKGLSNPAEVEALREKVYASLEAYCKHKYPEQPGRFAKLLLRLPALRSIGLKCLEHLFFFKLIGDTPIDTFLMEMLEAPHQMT
THRA (gene 7067), sequence (P10827 whole entry, looked up, the tested form may be a part): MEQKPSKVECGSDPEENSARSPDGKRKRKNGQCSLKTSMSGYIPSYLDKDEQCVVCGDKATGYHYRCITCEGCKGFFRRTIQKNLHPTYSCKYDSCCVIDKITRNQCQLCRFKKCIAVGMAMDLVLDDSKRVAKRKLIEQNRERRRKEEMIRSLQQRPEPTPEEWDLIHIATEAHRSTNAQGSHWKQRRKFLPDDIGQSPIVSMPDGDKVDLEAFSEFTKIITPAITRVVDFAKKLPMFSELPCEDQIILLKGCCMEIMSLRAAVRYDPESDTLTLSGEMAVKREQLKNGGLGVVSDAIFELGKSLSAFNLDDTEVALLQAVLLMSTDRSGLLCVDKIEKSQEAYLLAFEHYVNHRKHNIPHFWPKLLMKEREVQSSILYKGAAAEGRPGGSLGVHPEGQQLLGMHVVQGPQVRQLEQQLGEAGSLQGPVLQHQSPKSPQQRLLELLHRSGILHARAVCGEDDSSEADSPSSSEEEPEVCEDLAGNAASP

In the case of `CC(C)OC(=O)c1ccccc1C(=O)OC(C)C`, the outcome in [1] and in [2] was inactive.

As to `CCCCCCCOC(=O)c1ccccc1C(=O)OCCCCCCC`, the result in [1], in experiment [2] and in experiment [3] was inactive.

On to `COC(=O)C1CCC(C(=O)OC)CC1` (stereo not drawn), for which the result in [4] and in experiment [5] was inactive.

For `C#C[C@]1(O)CC[C@H]2[C@@H]3CCc4cc(OC)ccc4[C@H]3CC[C@@]21C`, the outcome in experiment [6], in experiment [7], in experiment [8], in experiment [9] and in experiment [10] was inactive.

The term AC50 denotes the concentration at which the activity in the assay is half-maximal. `C(=C(c1ccccc1)c1ccccc1)c1ccccc1`: the concentration at half-maximal activity (AC50) in experiment [6] was 30.7 µM (active); in experiment [9], 32.3 µM (active). Also, the call in experiment [7] and in [8] was inactive.

`O=S(=O)(O)c1ccc2ccccc2c1`: the result in experiment [11], in experiment [12], in [13], in experiment [14], in [15] and in experiment [16] was inactive.

As for `Nc1ccc(S(=O)(=O)Nc2nccs2)cc1`, the outcome in experiment [16] was inactive.
